Here are results for 7 sequences from publication PMC7862700, “An all-to-all approach to the identification of sequence-specific readers for epigenetic DNA modifications on cytosine”.

Assay in all cases: DAPPL (digital affinity profiling via proximity ligation, sequencing); 10 mM Tris-HCl pH 7.5, 50 mM NaCl, 1 mM DTT, 4% glycerol, room temperature, 30 min; GST-TFs on glutathione beads, 16-mer random dsDNA library, 0.1% formaldehyde crosslink after washing; high values mean tight binding
What all share (settings): protein: recombinant; tags: N-terminal GST; dsDNA, one strand shown

In one assay the target is T1, FLI1 (Homo sapiens, UniProt Q01543 1-452).
T1 sequence: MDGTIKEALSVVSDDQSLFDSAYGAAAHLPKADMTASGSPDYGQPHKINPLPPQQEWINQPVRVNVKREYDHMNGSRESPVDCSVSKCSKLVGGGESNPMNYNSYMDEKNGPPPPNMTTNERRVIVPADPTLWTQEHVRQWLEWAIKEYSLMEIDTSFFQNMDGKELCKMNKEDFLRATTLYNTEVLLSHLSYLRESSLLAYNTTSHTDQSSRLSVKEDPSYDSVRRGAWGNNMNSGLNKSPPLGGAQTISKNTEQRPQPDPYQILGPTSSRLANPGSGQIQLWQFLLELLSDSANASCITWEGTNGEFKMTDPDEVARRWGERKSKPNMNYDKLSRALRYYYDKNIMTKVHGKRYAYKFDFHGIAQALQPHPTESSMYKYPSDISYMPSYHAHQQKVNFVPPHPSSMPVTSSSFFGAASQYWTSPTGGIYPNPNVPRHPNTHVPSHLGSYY
In short, it runs like this: (§1)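 Binding signal is given per hexamer as its read frequency for a factor divided by its frequency in the tag-only sample. GST-fused human transcription factors were expressed in yeast, captured on glutathione beads, barcoded with DNA and pooled with that sample, then incubated with 200 nmole of a 16-mer random double-stranded DNA library in Tris/NaCl/DTT/glycerol buffer for 30 min at room temperature. The pools were then washed, crosslinked, proximity-ligated, amplified by PCR and sequenced on an Illumina NextSeq500.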

The target in the next assay is T2, ELK1 (Homo sapiens, UniProt P19419 1-428).
T2 sequence: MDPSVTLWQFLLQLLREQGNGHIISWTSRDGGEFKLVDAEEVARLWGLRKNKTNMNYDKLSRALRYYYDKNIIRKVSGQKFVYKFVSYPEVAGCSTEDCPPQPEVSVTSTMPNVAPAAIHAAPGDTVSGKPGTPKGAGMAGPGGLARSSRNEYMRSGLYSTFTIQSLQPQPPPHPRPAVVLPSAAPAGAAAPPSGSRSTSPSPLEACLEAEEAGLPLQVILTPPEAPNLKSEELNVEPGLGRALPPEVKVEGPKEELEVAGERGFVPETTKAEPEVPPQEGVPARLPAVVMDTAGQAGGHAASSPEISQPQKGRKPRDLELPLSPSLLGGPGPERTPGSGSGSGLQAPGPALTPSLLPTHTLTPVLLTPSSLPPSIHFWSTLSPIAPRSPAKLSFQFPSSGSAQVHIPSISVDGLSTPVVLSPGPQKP
In short, it runs like this:
as §1

A further assay deals with T3, GABPA (Homo sapiens, UniProt Q06546 1-454).
T3 sequence: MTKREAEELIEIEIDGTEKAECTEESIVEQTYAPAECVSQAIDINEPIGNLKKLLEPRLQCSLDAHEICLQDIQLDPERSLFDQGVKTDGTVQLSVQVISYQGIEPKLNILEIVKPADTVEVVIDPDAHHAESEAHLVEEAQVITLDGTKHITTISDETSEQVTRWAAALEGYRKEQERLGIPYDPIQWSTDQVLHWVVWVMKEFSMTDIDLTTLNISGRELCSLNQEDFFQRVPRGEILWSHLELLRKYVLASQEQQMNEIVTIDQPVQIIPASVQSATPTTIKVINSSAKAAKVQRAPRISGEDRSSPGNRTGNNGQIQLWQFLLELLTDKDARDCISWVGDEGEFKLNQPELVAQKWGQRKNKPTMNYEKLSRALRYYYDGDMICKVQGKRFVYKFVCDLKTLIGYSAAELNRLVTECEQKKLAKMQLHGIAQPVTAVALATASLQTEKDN
In short, it runs like this:
as §1

The target of the next assay is T4, ERG (Homo sapiens, UniProt P11308 1-479).
T4 sequence: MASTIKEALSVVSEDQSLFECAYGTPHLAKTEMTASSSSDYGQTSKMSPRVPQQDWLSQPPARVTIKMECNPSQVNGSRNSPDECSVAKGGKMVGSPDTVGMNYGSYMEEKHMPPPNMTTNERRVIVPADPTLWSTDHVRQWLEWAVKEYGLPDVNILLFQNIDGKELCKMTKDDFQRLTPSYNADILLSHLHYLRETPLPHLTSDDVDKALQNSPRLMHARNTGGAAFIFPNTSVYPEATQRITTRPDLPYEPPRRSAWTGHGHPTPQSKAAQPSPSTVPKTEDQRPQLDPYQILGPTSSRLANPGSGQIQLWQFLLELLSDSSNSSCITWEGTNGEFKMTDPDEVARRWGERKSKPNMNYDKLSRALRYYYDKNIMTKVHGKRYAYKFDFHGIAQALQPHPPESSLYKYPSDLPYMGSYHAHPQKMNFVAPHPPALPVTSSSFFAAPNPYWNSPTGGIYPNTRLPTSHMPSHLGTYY
Put shortly:
as §1

In the next assay the target is ELF1 (Homo sapiens, UniProt P32519 1-619). In short, it runs like this: as §1
In another assay the target is T5, EHF (Homo sapiens, UniProt Q9NZC4 1-300).
T5 sequence: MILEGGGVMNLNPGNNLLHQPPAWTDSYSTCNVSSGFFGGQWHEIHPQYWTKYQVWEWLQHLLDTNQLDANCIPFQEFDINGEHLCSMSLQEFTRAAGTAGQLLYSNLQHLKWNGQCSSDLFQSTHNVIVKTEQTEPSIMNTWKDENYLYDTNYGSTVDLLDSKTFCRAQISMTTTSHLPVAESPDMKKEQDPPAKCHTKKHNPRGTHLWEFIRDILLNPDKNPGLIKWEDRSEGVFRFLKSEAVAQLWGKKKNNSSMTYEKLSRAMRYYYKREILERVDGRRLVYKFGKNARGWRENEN
Put shortly: as §1

In the next assay the target is SPI1 (Homo sapiens, UniProt P17947 1-270). In short, it runs like this:
as §1

The next assay concerns the target SPIB (Homo sapiens, UniProt Q01892 1-262). In short, it runs like this: as §1
For the next assay, the target named is T6, ELK3 (Homo sapiens, UniProt P41970 1-407).
T6 sequence: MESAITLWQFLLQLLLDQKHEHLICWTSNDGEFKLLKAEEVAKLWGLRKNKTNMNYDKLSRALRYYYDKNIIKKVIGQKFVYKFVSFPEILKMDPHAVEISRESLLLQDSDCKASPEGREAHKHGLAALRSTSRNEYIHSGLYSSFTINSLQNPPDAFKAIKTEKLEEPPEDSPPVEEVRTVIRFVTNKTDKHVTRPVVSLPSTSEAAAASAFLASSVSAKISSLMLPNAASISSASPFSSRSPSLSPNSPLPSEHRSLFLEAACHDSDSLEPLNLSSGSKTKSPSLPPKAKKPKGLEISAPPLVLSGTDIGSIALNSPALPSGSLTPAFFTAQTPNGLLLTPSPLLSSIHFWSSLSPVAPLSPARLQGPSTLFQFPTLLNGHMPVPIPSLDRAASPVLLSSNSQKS
In short, it runs like this:
as §1

Sequence of ELF1 (P32519 whole entry): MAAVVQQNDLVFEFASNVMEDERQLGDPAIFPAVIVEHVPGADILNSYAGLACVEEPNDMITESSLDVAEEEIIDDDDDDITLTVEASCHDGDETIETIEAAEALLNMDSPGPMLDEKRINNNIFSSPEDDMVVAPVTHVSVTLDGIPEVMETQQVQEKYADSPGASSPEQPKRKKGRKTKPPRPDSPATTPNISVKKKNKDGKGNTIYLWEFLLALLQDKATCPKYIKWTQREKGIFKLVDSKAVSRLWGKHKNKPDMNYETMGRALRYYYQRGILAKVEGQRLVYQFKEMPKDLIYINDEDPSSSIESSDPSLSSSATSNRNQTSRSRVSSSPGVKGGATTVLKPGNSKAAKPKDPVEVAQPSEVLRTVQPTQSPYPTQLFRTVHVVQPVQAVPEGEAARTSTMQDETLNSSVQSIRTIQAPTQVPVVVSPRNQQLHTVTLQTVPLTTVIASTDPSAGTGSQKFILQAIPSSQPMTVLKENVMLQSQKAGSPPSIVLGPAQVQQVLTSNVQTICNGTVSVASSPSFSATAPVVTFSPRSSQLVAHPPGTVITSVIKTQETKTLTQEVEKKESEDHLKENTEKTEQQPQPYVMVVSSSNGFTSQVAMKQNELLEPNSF
Sequence of SPIB (Q01892 whole entry): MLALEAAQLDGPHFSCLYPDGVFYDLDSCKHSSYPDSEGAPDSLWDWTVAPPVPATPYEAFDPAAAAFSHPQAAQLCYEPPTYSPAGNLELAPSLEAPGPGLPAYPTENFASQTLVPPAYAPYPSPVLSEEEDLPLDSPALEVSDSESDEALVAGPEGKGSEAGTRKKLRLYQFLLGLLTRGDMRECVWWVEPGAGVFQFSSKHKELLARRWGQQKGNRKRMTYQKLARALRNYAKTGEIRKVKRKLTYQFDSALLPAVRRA

As to TTTTCC, the binding signal is 1.9 fold enrichment (6-mer frequency, TF over GST control) with FLI1; 1.68 fold enrichment (6-mer frequency, TF over GST control) in the assay with ELK1; 1.71 fold enrichment (6-mer frequency, TF over GST control) with GABPA; 1.76 fold enrichment (6-mer frequency, TF over GST control) with ERG; 1.6 fold enrichment (6-mer frequency, TF over GST control) with ELF1; 1.76 fold enrichment (6-mer frequency, TF over GST control) in the assay with EHF. Moreover, the binding signal was 1.75 fold enrichment (6-mer frequency, TF over GST control) in the assay with SPI1; 1.79 fold enrichment (6-mer frequency, TF over GST control) in the assay with SPIB; 1.82 fold enrichment (6-mer frequency, TF over GST control) in the assay with ELK3.

As to CTCTAG, the binding signal is 1.25 fold enrichment (6-mer frequency, TF over GST control) in the assay with FLI1; 1.26 fold enrichment (6-mer frequency, TF over GST control) with ELK1; 1.32 fold enrichment (6-mer frequency, TF over GST control) in the assay with GABPA; 1.25 fold enrichment (6-mer frequency, TF over GST control) in the assay with ERG; 1.38 fold enrichment (6-mer frequency, TF over GST control) with ELF1; 1.36 fold enrichment (6-mer frequency, TF over GST control) in the assay with EHF. Moreover, the binding signal is 1.09 fold enrichment (6-mer frequency, TF over GST control) in the assay with SPI1; 1.22 fold enrichment (6-mer frequency, TF over GST control) with SPIB; 1.26 fold enrichment (6-mer frequency, TF over GST control) in the assay with ELK3.

As to TCACTT, the binding signal with FLI1 is 1.56 fold enrichment (6-mer frequency, TF over GST control); with ELK1, 1.78 fold enrichment (6-mer frequency, TF over GST control); with GABPA, 1.52 fold enrichment (6-mer frequency, TF over GST control); in the assay with ERG it was 1.8 fold enrichment (6-mer frequency, TF over GST control); with ELF1, 1.66 fold enrichment (6-mer frequency, TF over GST control); in the assay with EHF it was 1.67 fold enrichment (6-mer frequency, TF over GST control). The binding signal in the assay with SPI1 is 2.11 fold enrichment (6-mer frequency, TF over GST control); in the assay with SPIB, 1.82 fold enrichment (6-mer frequency, TF over GST control); in the assay with ELK3, 1.69 fold enrichment (6-mer frequency, TF over GST control).

In the case of CTGTAT, the binding signal is 1.35 fold enrichment (6-mer frequency, TF over GST control) in the assay with FLI1; 1.28 fold enrichment (6-mer frequency, TF over GST control) with ELK1; 1.31 fold enrichment (6-mer frequency, TF over GST control) with GABPA; 1.18 fold enrichment (6-mer frequency, TF over GST control) with ERG; 1.24 fold enrichment (6-mer frequency, TF over GST control) in the assay with ELF1; 1.3 fold enrichment (6-mer frequency, TF over GST control) in the assay with EHF. Further, the binding signal with SPI1 is 1.23 fold enrichment (6-mer frequency, TF over GST control); with SPIB, 1.31 fold enrichment (6-mer frequency, TF over GST control); with ELK3 it was 1.31 fold enrichment (6-mer frequency, TF over GST control).

Turning to CCTCGA, the binding signal was 1.33 fold enrichment (6-mer frequency, TF over GST control) in the assay with FLI1; 1.26 fold enrichment (6-mer frequency, TF over GST control) with ELK1; 1.31 fold enrichment (6-mer frequency, TF over GST control) with GABPA; 1.3 fold enrichment (6-mer frequency, TF over GST control) with ERG; 1.27 fold enrichment (6-mer frequency, TF over GST control) with ELF1; 1.37 fold enrichment (6-mer frequency, TF over GST control) with EHF. Further, the binding signal with SPI1 was 1.26 fold enrichment (6-mer frequency, TF over GST control); with SPIB, 1.25 fold enrichment (6-mer frequency, TF over GST control); with ELK3, 1.18 fold enrichment (6-mer frequency, TF over GST control).

For the sequence TTATCT, the binding signal in the assay with FLI1 was 1.37 fold enrichment (6-mer frequency, TF over GST control); with ELK1, 1.2 fold enrichment (6-mer frequency, TF over GST control); with GABPA, 1.41 fold enrichment (6-mer frequency, TF over GST control); in the assay with ERG, 1.15 fold enrichment (6-mer frequency, TF over GST control); with ELF1, 1.31 fold enrichment (6-mer frequency, TF over GST control); with EHF, 1.3 fold enrichment (6-mer frequency, TF over GST control). The binding signal is 1.31 fold enrichment (6-mer frequency, TF over GST control) in the assay with SPI1; 1.34 fold enrichment (6-mer frequency, TF over GST control) with SPIB; 1.36 fold enrichment (6-mer frequency, TF over GST control) in the assay with ELK3.

On to ATCGCC, for which the binding signal with FLI1 was 1.28 fold enrichment (6-mer frequency, TF over GST control); with ELK1, 1.36 fold enrichment (6-mer frequency, TF over GST control); with GABPA, 1.27 fold enrichment (6-mer frequency, TF over GST control); in the assay with ERG, 1.29 fold enrichment (6-mer frequency, TF over GST control); in the assay with ELF1, 1.23 fold enrichment (6-mer frequency, TF over GST control); with EHF, 1.37 fold enrichment (6-mer frequency, TF over GST control). Also, the binding signal was 1.22 fold enrichment (6-mer frequency, TF over GST control) with SPI1; 1.29 fold enrichment (6-mer frequency, TF over GST control) with SPIB; 1.27 fold enrichment (6-mer frequency, TF over GST control) with ELK3.
